High-throughput results as filed in PubChem BioAssay.
eIF4E 4G PPI – eIF4E/eIF4G interaction inhibition in translation initiation; TR-FRET eIF4E-eIF4GI(517-606) binding, 2 h; 0.37% of 220,000 active; inhibition, % at 21.7 µM; P63073+Q04637;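 active = inhibition above about 30%, limit read from the data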;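 also: 0% = full FRET control wells and 100% = background wells lacking eIF4GI fragment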
PGE2 EP2 inh – inhibitors of human EP2 prostaglandin E2 receptor; C6 glioma cells expressing human EP2, cAMP TR-FRET; cells stimulated with saturating PGE2; inhibition, % at 25 µM; 0.52% of 260,000 active; AID 1422;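 active = percent inhibition above 40 after rounding to a whole number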;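 also: rat C6 glioma host cells with rolipram phosphodiesterase inhibitor present; the protocol text gives 20 µM as final concentration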
Target sequence (P43116 whole entry, looked up): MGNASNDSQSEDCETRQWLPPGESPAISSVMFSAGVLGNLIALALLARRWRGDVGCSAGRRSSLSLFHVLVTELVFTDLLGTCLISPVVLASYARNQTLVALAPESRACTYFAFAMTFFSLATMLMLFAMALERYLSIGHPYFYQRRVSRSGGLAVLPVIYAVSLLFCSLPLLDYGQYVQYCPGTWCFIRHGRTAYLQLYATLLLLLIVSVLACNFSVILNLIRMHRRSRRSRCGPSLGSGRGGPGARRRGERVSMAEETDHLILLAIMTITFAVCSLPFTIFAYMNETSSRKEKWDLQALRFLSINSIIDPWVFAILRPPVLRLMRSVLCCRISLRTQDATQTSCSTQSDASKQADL
PERK inhibitor – human PERK inhibition, primary cell-based screen | inhibition, % at 5.6 µM | Q9NZJ5 | AID 1416 | CHO PERK-DD fusion, SEAP luminescence translation reporter | 0.17% of 220,000 active;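 active = inhibition above the mean inhibition of all tested compounds plus 3 SD, set separately per screening campaign, cut at about 2.9% in these data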;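 also: PERK kinase domain activated by AP20187 dimerizer at 100 nM; 0% = DMSO with dimerizer and 100% = rapamycin at 8.4 µM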
EP2 mod – modulators of human EP2 prostaglandin E2 receptor; 0.83% of 260,000 active; induction, % at 25 µM; EP2-expressing cells, cAMP HTRF FRET, PGE2 co-stimulation; AID 940;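 active = compounds whose cAMP rise, as percent of the full-agonist control response, exceeds 60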;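 also: rat C6 glioma line stably carrying human EP2 under a CMV promoter; the protocol text gives 20 µM as final concentration; 100% = response of wells given 1 µM PGE2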
EP2 cAMP induct – human EP2 receptor cAMP induction, negative in counter-screens; AID 1080; C6 glioma EP2 cells, cAMP HTRF induction; plus low (about EC15) PGE2 agonist; calls only at 20 µM (by protocol); 47% of 1,300 active; shares compounds with EP2 mod;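 active = cAMP induction above 50% in the main assay while under 30% in all four parallel counter assays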;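 also: rat C6 glioma cells stably expressing human EP2 receptor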
The depositor's hits bear a star; ! = not active in a repeat. An excerpt weighted towards active compounds, which were near 1.8% of everything screened.

What do the screens show for `CCCCc1nc(SCCOC)c2c(=O)n(C)c(=O)n(C)c2n1`?
eIF4E 4G PPI: 1.4; PGE2 EP2 inh: 5.8; PERK inhibitor: 0.7; EP2 mod: 59.0; EP2 cAMP induct: inactive

What do the screens show for `CCn1c(N2CCC(C(=O)NCCc3ccccc3F)CC2)nc2ccccc21`?
EP2 mod: -35.6

What do the screens show for `Cc1ccc(-c2nnn(CC(=O)N(Cc3cccs3)C(C(=O)NC3CCCC3)c3ccncc3)n2)cc1` (centres undefined)?
eIF4E 4G PPI: -2.3; PGE2 EP2 inh: 17.9; PERK inhibitor: -1.5; EP2 mod: 72.0*; EP2 cAMP induct: inactive

How did CCc1c(-c2n[nH]c(=S)n2Cc2ccccc2)csc1C do in these assays?
eIF4E 4G PPI: 8.6; PGE2 EP2 inh: 6.2; PERK inhibitor: 1.4; EP2 mod: 50.9; EP2 cAMP induct: inactive

How did CCOc1ccc(C(C)=O)cc1CC(C(N)=O)C(N)=O do in these assays?
eIF4E 4G PPI: 3.6; PERK inhibitor: 0.3; EP2 mod: 68.8*; EP2 cAMP induct: inactive

What do the screens show for `CC(=O)N1c2ccccc2C(C)CC12CCCCC2` (centres undefined)?
eIF4E 4G PPI: 0.8; PGE2 EP2 inh: 8.2; PERK inhibitor: 1.0; EP2 mod: 93.4*; EP2 cAMP induct: active

What do the screens show for `C=CCSc1nc2ccccc2n1S(=O)(=O)c1ccc(Cl)cc1`?
eIF4E 4G PPI: -1.6; PGE2 EP2 inh: 11.2; PERK inhibitor: 0.9; EP2 mod: 75.3*; EP2 cAMP induct: inactive

How did CCOC(=O)c1c(NC(=O)CSc2nnnn2CC)sc(C)c1C do in these assays?
eIF4E 4G PPI: 0.0; PGE2 EP2 inh: 17.9; PERK inhibitor: -1.9; EP2 mod: 60.2; EP2 cAMP induct: inactive

Results for CCSc1nc2ccccc2n1S(=O)(=O)c1ccccc1 ?
eIF4E 4G PPI: 2.4; PGE2 EP2 inh: 8.2; PERK inhibitor: 1.6; EP2 mod: 46.2

What do the screens show for `Cc1cc(Br)c2nc3c(c(C(=O)O)c2c1)CCCCC3`?
eIF4E 4G PPI: -4.7; PGE2 EP2 inh: 19.3; PERK inhibitor: 0.8; EP2 mod: 76.9*; EP2 cAMP induct: inactive

How did Cc1cc(-c2cc(C(=O)NCc3ccccc3)on2)nc(NCC2CC2)n1 do in these assays?
eIF4E 4G PPI: -1.1; PGE2 EP2 inh: 9.2; EP2 mod: -5.4

How did COC(=O)c1c(NC(=O)CSc2nnc(-c3cccnc3)n2Cc2ccco2)sc(C)c1C do in these assays?
eIF4E 4G PPI: -12.7; PGE2 EP2 inh: 7.0; PERK inhibitor: -1.8; EP2 mod: 55.2; EP2 cAMP induct: inactive

How did COC(=O)CSc1nc(N(C)C)nc(N2CCOCC2)n1 do in these assays?
PGE2 EP2 inh: 4.7; EP2 mod: 25.7

How did CC(C)(Sc1ccc(CCN(CCCCC2CCCCC2)C(=O)NC2CCCCC2)cc1)C(=O)O do in these assays?
PGE2 EP2 inh: 12.9; EP2 mod: 66.5*; EP2 cAMP induct: inactive

How did Cc1sc2ncn(CC(=O)OC(C)C)c(=O)c2c1-c1ccc(F)cc1 do in these assays?
PGE2 EP2 inh: 10.7; EP2 mod: -0.2

How did CCOC(=O)c1c(NC(=O)c2ccc(-n3cnnn3)cc2)sc2c1CCCC2 do in these assays?
eIF4E 4G PPI: -5.5; PGE2 EP2 inh: 7.2; PERK inhibitor: 1.3; EP2 mod: 57.7; EP2 cAMP induct: active

What do the screens show for `Cc1cc(C)n(-c2nc(C)nc3c2cnn3-c2ccccc2)n1`?
eIF4E 4G PPI: 0.8; PERK inhibitor: 1.6; EP2 mod: 66.9*; EP2 cAMP induct: active

Results for CCn1cc(CC(=O)NCc2noc(-c3ccc(C)cc3)n2)c2ccccc21 ?
PGE2 EP2 inh: 5.8; EP2 mod: -62.7

How did c1ccc(C2Nc3ccccc3Oc3ccccc32)cc1 (centres undefined) do in these assays?
eIF4E 4G PPI: 0.6; PGE2 EP2 inh: 27.5; PERK inhibitor: 0.2; EP2 mod: 81.1*; EP2 cAMP induct: inactive

Results for Nc1c(C(=O)c2ccc(Cl)cc2)oc2ccccc12 ?
eIF4E 4G PPI: 2.6; PGE2 EP2 inh: 9.2; PERK inhibitor: 0.3; EP2 mod: 21.3

What do the screens show for `Cc1ccc(-n2c(C3CC3c3ccc(Cl)cc3)n[nH]c2=S)cc1` (centres undefined)?
eIF4E 4G PPI: 2.6; PGE2 EP2 inh: 3.4; PERK inhibitor: 0.0; EP2 mod: 48.1

How did CCOc1ccc(N(CC(=O)NC(C)(C)CC)C(=O)c2snc(C(N)=O)c2N)cc1 do in these assays?
PGE2 EP2 inh: 11.7; EP2 mod: -13.4

Results for CCn1c2ccc(Cl)cc2c2nc3ccccc3nc21 ?
eIF4E 4G PPI: 0.4; PGE2 EP2 inh: 6.7; PERK inhibitor: 0.0; EP2 mod: 54.5; EP2 cAMP induct: active

How did NC(=O)c1c(NC(=O)c2ccc3ccccc3c2)sc2c1CCCC2 do in these assays?
PGE2 EP2 inh: 11.7; EP2 mod: -67.6

How did CCOC(=O)c1c(NC(=O)c2cccnc2)sc(C)c1C do in these assays?
eIF4E 4G PPI: 10.4; PGE2 EP2 inh: 13.4; PERK inhibitor: -0.2; EP2 mod: 52.4; EP2 cAMP induct: active

How did Cc1ccccc1NC1=C(C(=O)c2ccccc2)N(C)S(=O)(=O)c2ccccc21 do in these assays?
eIF4E 4G PPI: -2.0; PGE2 EP2 inh: 11.7; PERK inhibitor: 0.1; EP2 mod: 78.3*; EP2 cAMP induct: active

How did S=c1[nH]nc(-c2ccc3ccccc3n2)n1Cc1ccccc1 do in these assays?
eIF4E 4G PPI: -2.0; PGE2 EP2 inh: 6.5; PERK inhibitor: 1.1; EP2 mod: 74.1*; EP2 cAMP induct: inactive

How did Cc1ccc(OCc2n[nH]c(=S)n2Cc2ccccc2)cc1 do in these assays?
eIF4E 4G PPI: -0.2; PGE2 EP2 inh: 13.6; PERK inhibitor: 0.8; EP2 mod: 62.0*; EP2 cAMP induct: inactive

How did O=c1c(C=NCc2ccccc2)c(NCc2ccccc2)nc2ccccn12 do in these assays?
eIF4E 4G PPI: 0.3; PGE2 EP2 inh: 5.3; PERK inhibitor: -0.4; EP2 mod: 79.9*; EP2 cAMP induct: active

Results for O=C(c1ccc(Cl)cc1)c1oc2ccccc2c1CS(=O)c1ccc(Cl)cc1 (centres undefined) ?
eIF4E 4G PPI: -6.5; PGE2 EP2 inh: 8.6; PERK inhibitor: -0.2; EP2 mod: 72.6*; EP2 cAMP induct: active

What do the screens show for `O=C(O)c1cc(-c2ccc(-c3ccc(-c4cc(C(=O)O)c5cc(Cl)ccc5n4)cc3)cc2)nc2ccc(Cl)cc12`?
PGE2 EP2 inh: 21.0; EP2 mod: -11.0

Results for COc1cc(S(=O)(=O)N(Cc2cccnc2)Cc2ccco2)ccc1-n1cnnn1 ?
eIF4E 4G PPI: -6.4; PGE2 EP2 inh: 10.4; PERK inhibitor: -0.6; EP2 mod: 78.8*!; EP2 cAMP induct: inactive

What do the screens show for `OCCCNc1nc(-c2ccc(Cl)cc2)nnc1-c1ccc(Br)cc1`?
eIF4E 4G PPI: -5.4; PGE2 EP2 inh: 12.6; PERK inhibitor: -1.9; EP2 mod: 77.1*; EP2 cAMP induct: active

What do the screens show for `CC(=O)N/C(N)=N/c1nc(C)c2ccc(C)cc2n1`?
PGE2 EP2 inh: 11.0; EP2 mod: -24.7
